What all share (assay): qHTS profiling for inhibitors of Plasmodium falciparum proliferation (AID 504749); further: nearly all actives have a fitted effect of over 60% in size
Holding throughout (settings): P. falciparum in erythrocytes, SYBR Green DNA, 72 h; series mostly up to 28.7 µM
On the technique in general: Quantitative high-throughput screening tests each substance at several concentrations.

One assay concerns CP250. In outline:
(§1)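 P. falciparum-infected erythrocytes (0.3% parasitemia, 2.5% hematocrit final) were exposed to compounds for 72 h at 37 C in 5% CO2, then lysed with SYBR Green buffer overnight at room temperature; parasite DNA fluorescence was normalized to artemisinin and DMSO controls.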

The subject of the next assay is CP252. In outline:
as §1

The test system of another assay is CP256. In outline: as §1
The next assay concerns CP260. In outline: as §1
The next assay deals with CP262. In outline:
as §1

A further assay relates to CP265. In outline:
as §1

In another assay the test system is CP266. In outline:
as §1

A further assay relates to CP268. In outline:
as §1

A further assay has as its system CP269. In outline:
as §1

The test system of a further assay is CP286. In outline: as §1
A further assay has as its system CP291. In outline:
as §1

A further assay deals with CP297. In outline: as §1
The test system of the next assay is CP305. In outline:
as §1

Another assay relates to CP315. In outline:
as §1

The test system of a further assay is CP325. In outline:
as §1

For the next assay, the system named is CP329. In outline:
as §1

A further assay concerns CP335. In outline: as §1
In a further assay the test system is DFO2036. In outline:
as §1

The subject of the next assay is DIV14. In outline: as §1
For another assay, the system named is CP247. In outline:
as §1

Inconclusive results are not listed. Activity calls are given as the source filed them. The call rests on the fitted dose curve; in most records, active means well fitted inhibition curve with a large enough effect; inconclusive means small, poorly fitted or top-dose-only effect; inactive means flat fitted curve, though single readings scatter.
Potency means the concentration at half of the fitted maximal effect.

`COC1=C(OC)C(=O)C(CCCCCCCCCCO)=C(C)C1=O`: the Potency result in the assay with CP250, in the assay on CP252, in the assay with CP256, in the assay with CP260, with CP262 and in the assay on CP265 was “inactive” each time. The Potency result in the assay on CP266, with CP268, in the assay with CP269, with CP286, with CP291 and with CP297 was “inactive” each time. For the same compound, the Potency result in the assay with CP305, with CP315, in the assay on CP325, in the assay on CP329, in the assay with CP335 and in the assay on DFO2036 was “inactive” in each case. Further, in the assay on DIV14, the Potency result was “inactive”.

As to `O=c1oc2cc(O)ccc2s1`, the Potency result in the assay on CP247, in the assay with CP252, in the assay with CP256, in the assay on CP260, in the assay on CP262 and in the assay on CP265 was “inactive” each time. The Potency result in the assay on CP266, with CP268, in the assay with CP269, with CP286, in the assay with CP291 and in the assay with CP297 was “inactive” throughout. Besides, the Potency result with CP305, in the assay on CP315, in the assay with CP325, in the assay on CP329, in the assay with CP335 and in the assay with DFO2036 was “inactive” in each case.

For the compound `CCCCCCCCOc1ccccc1C(=O)Nc1ccc(C(=O)OCC[N+](C)(CC)CC)cc1`, the Potency was 10 µM (active) in the assay with CP247; 7.08 µM (active) with CP260; 6.31 µM (active) in the assay with CP286; 6.01 µM (active) in the assay with CP335; 8.91 µM (active) in the assay on DFO2036. The Potency result in the assay with CP262 was “inactive”.

For the compound `Cn1c(NCCN(CCO)CCCc2ccc([N+](=O)[O-])cc2)cc(=O)n(C)c1=O`, the Potency result in the assay with CP250, with CP252, in the assay on CP256, with CP260, in the assay on CP262 and in the assay with CP265 was “inactive” each time. Also, the Potency result in the assay with CP266, with CP268, in the assay on CP269, in the assay with CP286, in the assay with CP291 and in the assay with CP297 was “inactive” in each case. In addition, the Potency entry in the assay with CP305, in the assay on CP315, in the assay with CP325, in the assay with CP329, with CP335 and with DFO2036 was “inactive” throughout. Moreover, the Potency entry in the assay on DIV14 was “inactive”.

Take `c1ccc2[nH]c(-c3cscn3)nc2c1`: the Potency result with CP252, in the assay on CP256, in the assay on CP260, with CP262, in the assay on CP265 and in the assay on CP266 was “inactive” in each case. The Potency entry in the assay on CP268, in the assay with CP269, in the assay with CP286, with CP291, in the assay on CP305 and in the assay with CP315 was “inactive” throughout. The Potency entry in the assay with CP325, with CP329, in the assay on CP335, in the assay with DFO2036 and in the assay with DIV14 was “inactive” in each case.

As to `CC[C@]1(O)C[C@H]2CN(CCc3c([nH]c4ccccc34)[C@@](C(=O)OC)(c3cc4c(cc3OC)N(C=O)[C@H]3[C@@](O)(C(=O)OC)[C@H](OC(C)=O)[C@]5(CC)C=CCN6CC[C@]43[C@@H]65)C2)C1`, the Potency with CP250 was 3.55 µM (active); with CP252, 3.55 µM (active); with CP256 it was 2.24 µM (active); with CP260, 0.0794 µM (active); with CP286, 0.0708 µM (active); with CP291 it was 3.38 µM (active). Moreover, the Potency in the assay on CP297 is 3.01 µM (active); with DFO2036, 1.78 µM (active).

`O=C(OC1C[C@H]2CC[C@@H](C1)[N+]21CCCC1)C(O)(c1ccccc1)c1ccccc1` (stereo partly drawn): the Potency with CP256 was 3.55 µM (active); in the assay on CP262 it was 4.26 µM (active); in the assay on CP265, 3.98 µM (active); in the assay with CP286, 3.98 µM (active); with CP305, 4.26 µM (active); with CP329 it was 4.78 µM (active). Besides, the Potency in the assay with CP335 was 4.26 µM (active).

Take `O=C(O)c1cn(-c2ccc(F)cc2)c2cc(N3CCNCC3)c(F)cc2c1=O`: the Potency entry with CP247, in the assay on CP250 and with CP266 was “inactive” in each case.

In the case of `CCC[C@@H]1C[C@@H](C(=O)N[C@@H]([C@H]2O[C@H](SC)[C@H](O)[C@@H](O)[C@H]2O)[C@@H](C)O)N(C)C1`, in the assay with CP250, the Potency entry was “inactive”. Further, the Potency in the assay on CP256 was 0.398 µM (active); with CP262, 2.39 µM (active).

Take `Cc1nc(Nc2ncc(C(=O)Nc3c(C)cccc3Cl)s2)cc(N2CCN(CCO)CC2)n1`: the Potency entry in the assay on CP256, in the assay with CP260, with CP262, in the assay with CP265, in the assay with CP268 and in the assay on CP291 was “inactive” in each case. The Potency result in the assay with CP305, with CP315, in the assay on CP325, with CP329, with CP335 and in the assay on DFO2036 was “inactive” in each case.

Take `CC1=C(C)C(=O)C(C(CCCCCC(=O)O)c2ccccc2)=C(C)C1=O` (stereo not drawn): the Potency with CP247 is 3.98 µM (active). In addition, the Potency entry in the assay on CP256, in the assay with CP260, in the assay on CP262, in the assay with CP265, with CP266 and in the assay with CP268 was “inactive” each time. Further, the Potency entry with CP269, with CP286, in the assay with CP291, in the assay with CP305, with CP325 and with CP329 was “inactive” throughout. The Potency entry with CP335 and with DFO2036 was “inactive” in each case.

In the case of `N=C(N)c1ccc2cc(OC(=O)c3ccc(N=C(N)N)cc3)ccc2c1`, the Potency was 8.91 µM (active) with CP247, 4.47 µM (active) in the assay with CP286, 4.78 µM (active) with CP305 and 7.57 µM (active) in the assay with DIV14. Besides, in the assay with CP250, the Potency entry was “inactive”.

For `Cc1ccc(NC(=O)c2ccc(CN3CCN(C)CC3)cc2)cc1Nc1nccc(-c2cccnc2)n1`, the Potency with CP269 is 15.1 µM (active); in the assay with CP286, 11.2 µM (active); in the assay with DIV14, 15.1 µM (active).

On to `CCN(CC)CCOc1ccc(Cc2ccccc2)cc1`, for which the Potency entry with CP250, with CP252, with CP256, in the assay with CP262, in the assay on CP265 and in the assay with CP266 was “inactive” in each case. Besides, the Potency entry in the assay with CP268, in the assay on CP269, in the assay with CP286, in the assay on CP291, with CP297 and in the assay on CP305 was “inactive” throughout. In addition, the Potency result with CP315, with CP325, in the assay on CP329, in the assay with CP335 and with DFO2036 was “inactive” in each case.

Consider `COCCCOc1ccnc(CS(=O)c2nc3ccccc3[nH]2)c1C` (stereo not drawn), for which the Potency result in the assay with CP250, with CP252, in the assay with CP256, in the assay with CP262, in the assay with CP265 and with CP266 was “inactive” in each case. Moreover, the Potency result in the assay with CP268, with CP286, in the assay on CP291, in the assay with CP305, in the assay on CP315 and with CP325 was “inactive” throughout. The Potency result in the assay on CP329, in the assay with CP335 and in the assay on DFO2036 was “inactive” throughout.

For `CN1CCC(=C2c3ccccc3CCc3sccc32)CC1`, the Potency result in the assay with CP250, in the assay on CP262, in the assay with CP297, with CP315 and in the assay with CP329 was “inactive” in each case. Further, the Potency in the assay on DIV14 is 4.78 µM (active).

In the case of `CCCCC(CC)COC(=O)C(C#N)=C(c1ccccc1)c1ccccc1` (stereo not drawn), the Potency entry with CP252, with CP262, with CP268, in the assay on CP269, in the assay on CP305 and with CP315 was “inactive” each time. The Potency entry in the assay on CP325, with CP329 and in the assay on DIV14 was “inactive” throughout. For the same compound, the Potency with CP256 is 8.91 µM (active).

Turning to `CC(C)c1ccc2oc3nc(N)c(C(=O)O)cc3c(=O)c2c1`, in the assay on CP247, the Potency is 5.62 µM (active). The Potency result in the assay with CP256, in the assay with CP262, with CP265, in the assay with CP268, with CP269 and in the assay with CP286 was “inactive” throughout. Further, the Potency result in the assay on CP291, with CP297, with CP305, in the assay with CP315, in the assay with CP325 and with CP329 was “inactive” each time. Also, the Potency entry with CP335, in the assay with DFO2036 and with DIV14 was “inactive” in each case.

Turning to `Cc1cc(=O)oc2cc(O)ccc12`, the Potency result in the assay on CP266, in the assay on CP268, in the assay with CP269, in the assay on CP291, with CP305 and with CP315 was “inactive” throughout. Also, the Potency result with CP325, in the assay with CP329 and with DIV14 was “inactive” throughout.

Take `CN(C)CCc1c[nH]c2ccc(Cn3cncn3)cc12`: the Potency result in the assay on CP247, in the assay with CP252, in the assay with CP256, with CP260, with CP262 and in the assay with CP265 was “inactive” each time. Moreover, the Potency result with CP266, in the assay on CP268, in the assay on CP269, with CP286, with CP291 and with CP297 was “inactive” in each case. Besides, the Potency entry in the assay with CP305, with CP315, with CP325, in the assay on CP329, with CP335 and with DFO2036 was “inactive” each time. Moreover, in the assay with DIV14, the Potency entry is “inactive”.

Regarding `Cc1c(C(=O)NN2CCCCC2)nn(-c2ccc(Cl)cc2Cl)c1-c1ccc(Cl)cc1`, the Potency was 7.94 µM (active) with CP247; 11.2 µM (active) in the assay on CP256; 11.2 µM (active) in the assay on CP265; 19 µM (active) in the assay with CP297; 13.5 µM (active) in the assay with DIV14. The Potency result in the assay on CP262 is “inactive”.
